Our source for the growth values is PubChem BioAssay (NCI).

Among the test systems are DU-145 prostate; K-562 leukemia; MALME-3M melanoma; MDA-MB-231 breast; RXF 393 renal; SF-268 CNS; SF-295 CNS; SF-539 CNS; UACC-257 melanoma; M14 melanoma.
Holding throughout (test): NCI-60 one-dose screen, 48 h (100 = growth as untreated, 0 = no growth, -100 = all killed)
Common to all, as to conditions: 10 µM unless noted

Structures are written as SMILES. Compounds without any hit were thinned out: in the full panel of roughly 83,000, 20% have a hit.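 Negative percent growth values reflect cell death: -40 means 40% of the cells present at the start died, and -100 means all died.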 Values without a mark were called inactive. Active and inactive are the calls of the source. How the source made its calls: active means growth percent below 10; inactive means the rest.

For `Nc1cc2ccccc2c(O)c1O`, the growth in the assay on DU-145 prostate is 92.7%; in the assay on K-562 leukemia it was 5.25% (active); in the assay with MALME-3M melanoma it was -39% (active); with MDA-MB-231 breast it was -19.9% (active); with RXF 393 renal it was -52.5% (active); with SF-268 CNS, 53.6%. The growth is 85% in the assay with SF-295 CNS, 16.2% in the assay on SF-539 CNS, 89.4% in the assay on UACC-257 melanoma and 93.3% with M14 melanoma.

For `C=C1C(=O)C2CCC1C2` (stereo not given), the growth in the assay on DU-145 prostate was 98.4%; in the assay with K-562 leukemia it was 92.6%; in the assay on MALME-3M melanoma it was 93.6%; in the assay on MDA-MB-231 breast, 103%; in the assay on RXF 393 renal, 112%; in the assay with SF-268 CNS, 88.9%. The growth in the assay on SF-295 CNS is 102%; with SF-539 CNS, 105%; with UACC-257 melanoma, 105%; in the assay with M14 melanoma it was 96.5%.

Regarding `Cc1ccc(Cc2ccc(C)cc2)cc1`, the growth in the assay on DU-145 prostate is 107%; with K-562 leukemia it was 101%; in the assay on MALME-3M melanoma, 86.9%; in the assay with MDA-MB-231 breast, 123%; in the assay on RXF 393 renal, 99%; in the assay on SF-268 CNS, 106%. In addition, the growth in the assay with SF-295 CNS is 101%; in the assay on SF-539 CNS it was 106%; with UACC-257 melanoma, 93.3%; in the assay on M14 melanoma, 99.6%.

Turning to `COc1c(CNC(=O)CCl)cc2[nH]c(C)cc2c1CNC(=O)CCl`, the growth in the assay on DU-145 prostate is 65.8%; in the assay with K-562 leukemia, 63.5%; in the assay with MALME-3M melanoma, 82%; in the assay with MDA-MB-231 breast, 87.7%; in the assay on RXF 393 renal, 60.8%; in the assay on SF-268 CNS, 59.4%. In addition, the growth is 64.7% in the assay with SF-295 CNS, 72.3% in the assay on SF-539 CNS, 51.9% with UACC-257 melanoma and 47.3% in the assay with M14 melanoma.

With `COc1ccc(C(=O)/C(=N/Nc2ccccc2)c2ccc(OC)cc2)cc1`, the growth is 115% in the assay with DU-145 prostate; 92.8% in the assay with K-562 leukemia; 109% in the assay on MALME-3M melanoma; 82.7% in the assay with MDA-MB-231 breast; 92.4% with RXF 393 renal; 101% with SF-268 CNS. In addition, the growth is 101% in the assay with SF-295 CNS, 95.9% in the assay on SF-539 CNS, 111% in the assay with UACC-257 melanoma and 102% in the assay on M14 melanoma.

On to `O=C(NCc1ccco1)Nc1cccc2c(NC(=O)NCc3ccco3)cccc12`, for which the growth in the assay with DU-145 prostate was 53% [100 µM]; in the assay with K-562 leukemia it was 32.9% [100 µM]; in the assay on MALME-3M melanoma, 111% [100 µM]; with MDA-MB-231 breast, 97.9% [100 µM]; in the assay with RXF 393 renal, 117% [100 µM]; in the assay on SF-268 CNS, 96.3% [100 µM]. For the same compound, the growth in the assay with SF-295 CNS is 84.1% [100 µM]; with SF-539 CNS it was 30.2% [100 µM]; with UACC-257 melanoma it was 112% [100 µM]; in the assay on M14 melanoma it was 66.3% [100 µM].

In the case of `COc1cc(CC#N)c([N+](=O)[O-])cc1OC`, the growth in the assay with DU-145 prostate is 109%; with K-562 leukemia, 94.8%; with MALME-3M melanoma, 111%; in the assay with MDA-MB-231 breast, 99.9%; in the assay with RXF 393 renal, 112%; in the assay with SF-268 CNS it was 103%. The growth with SF-295 CNS was 110%; in the assay on SF-539 CNS, 102%; in the assay with UACC-257 melanoma, 103%; in the assay on M14 melanoma it was 109%.

As for `Cc1cc2c(C(C)C)c(O)c(O)c(C=Nc3ccccc3[N+](=O)[O-])c2c(O)c1-c1c(C)cc2c(C(C)C)c(O)c(O)c(C=Nc3ccccc3[N+](=O)[O-])c2c1O`, the growth in the assay on DU-145 prostate is 94.6%; with K-562 leukemia, 34.9%; in the assay on MALME-3M melanoma it was 93.5%; in the assay on MDA-MB-231 breast it was 74.4%; with RXF 393 renal it was 83.2%; with SF-268 CNS, 73.5%. Besides, the growth is 82% in the assay with SF-295 CNS, 97.2% with SF-539 CNS, 92.6% in the assay with UACC-257 melanoma and 88% in the assay with M14 melanoma.

Turning to `CC(=O)Nc1ccc(C(=O)c2ccc(S(=O)(=O)Nc3ccccc3)cc2)cc1`, the growth is 117% with DU-145 prostate; 112% in the assay on K-562 leukemia; 99.5% with MALME-3M melanoma; 88.1% with MDA-MB-231 breast; 100% in the assay on RXF 393 renal; 104% in the assay on SF-268 CNS. The growth was 109% in the assay on SF-295 CNS, 94.7% in the assay with SF-539 CNS, 69.6% in the assay with UACC-257 melanoma and 91.8% in the assay on M14 melanoma.

In the case of `CCOC(=O)N[C@H]1CCc2cc(OC)c(OC)c(OC)c2-c2ccc(SC)c(=O)cc21`, the growth with DU-145 prostate is 0.871% (active); in the assay with K-562 leukemia it was 9.44% (active); in the assay on MALME-3M melanoma, 51.4%; with MDA-MB-231 breast, -22% (active); with RXF 393 renal, 10.7%; with SF-268 CNS, 23%. Besides, the growth is 3.33% (active) in the assay on SF-295 CNS, -21.9% (active) in the assay on SF-539 CNS, 71% with UACC-257 melanoma and 4.1% (active) in the assay on M14 melanoma.

In the case of `NC(CSSCC(N)C(=O)O)C(=O)O` (stereo not given), the growth in the assay on DU-145 prostate was 36%; with K-562 leukemia, 13.8%; in the assay on MALME-3M melanoma it was 4.18% (active); in the assay on MDA-MB-231 breast it was 2.86% (active); with RXF 393 renal it was -37.9% (active); in the assay with SF-268 CNS, 28.1%. Further, the growth is 11% in the assay on SF-295 CNS, -36.8% (active) in the assay on SF-539 CNS, 5.8% (active) in the assay with UACC-257 melanoma and 2.4% (active) in the assay on M14 melanoma.

As to `Cc1ccc2[nH]c3ccccc3c2c1`, the growth was 104% with DU-145 prostate; 89.8% in the assay on K-562 leukemia; 95.2% in the assay with MALME-3M melanoma; 111% in the assay with MDA-MB-231 breast; 112% in the assay on RXF 393 renal; 103% with SF-268 CNS. The growth with SF-295 CNS was 103%; in the assay with SF-539 CNS, 101%; with UACC-257 melanoma, 104%; with M14 melanoma it was 110%.

In the case of `COC(=O)Cc1cc(COC(C)=O)ccc1C`, the growth in the assay on DU-145 prostate was 116%; in the assay on K-562 leukemia, 108%; in the assay with MALME-3M melanoma, 110%; with MDA-MB-231 breast, 125%; in the assay with RXF 393 renal, 107%; with SF-268 CNS, 113%. Besides, the growth is 121% with SF-295 CNS, 111% in the assay with SF-539 CNS, 108% in the assay on UACC-257 melanoma and 106% in the assay on M14 melanoma.

As to `COc1ccc(/C=N/NC(=O)COCC(=O)N/N=C/c2ccc(OC)cc2)cc1`, the growth with DU-145 prostate was 113%; in the assay with K-562 leukemia, 102%; with MALME-3M melanoma it was 115%; in the assay with MDA-MB-231 breast, 98.4%; in the assay with RXF 393 renal, 104%; in the assay on SF-268 CNS, 110%. The growth with SF-295 CNS is 97.1%; in the assay on SF-539 CNS, 100%; in the assay on UACC-257 melanoma it was 96.6%; with M14 melanoma it was 115%.

Consider `CCN(CC)CCN1CNC(=S)NC1`, for which the growth in the assay with DU-145 prostate is 106%; with K-562 leukemia it was 102%; with MALME-3M melanoma, 103%; with MDA-MB-231 breast it was 114%; in the assay with RXF 393 renal, 114%; with SF-268 CNS, 102%. Further, the growth in the assay on SF-295 CNS is 102%; in the assay on SF-539 CNS it was 103%; in the assay on UACC-257 melanoma, 111%; in the assay on M14 melanoma it was 102%.
